Data from paper PMC4336329 (PLoS ONE, 2015).
About 14,000 (4.5%) of roughly 310,000 compounds showed an effect of 50% or more. The effect is printed as a negative number. Only a selection was taken, and strong results are over-represented in it overall.

molecular target: human ether-à-go-go-related gene (hERG) potassium channel (human, UniProt Q12809); experiment: primary screen, population patch clamp on CHO cells stably expressing hERG; higher = less effect of the substance
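Further: peak tail current of the secondary pulse compared with the same well before compound.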

Sequence of human ether-à-go-go-related gene (hERG) potassium channel (Q12809 whole entry, looked up): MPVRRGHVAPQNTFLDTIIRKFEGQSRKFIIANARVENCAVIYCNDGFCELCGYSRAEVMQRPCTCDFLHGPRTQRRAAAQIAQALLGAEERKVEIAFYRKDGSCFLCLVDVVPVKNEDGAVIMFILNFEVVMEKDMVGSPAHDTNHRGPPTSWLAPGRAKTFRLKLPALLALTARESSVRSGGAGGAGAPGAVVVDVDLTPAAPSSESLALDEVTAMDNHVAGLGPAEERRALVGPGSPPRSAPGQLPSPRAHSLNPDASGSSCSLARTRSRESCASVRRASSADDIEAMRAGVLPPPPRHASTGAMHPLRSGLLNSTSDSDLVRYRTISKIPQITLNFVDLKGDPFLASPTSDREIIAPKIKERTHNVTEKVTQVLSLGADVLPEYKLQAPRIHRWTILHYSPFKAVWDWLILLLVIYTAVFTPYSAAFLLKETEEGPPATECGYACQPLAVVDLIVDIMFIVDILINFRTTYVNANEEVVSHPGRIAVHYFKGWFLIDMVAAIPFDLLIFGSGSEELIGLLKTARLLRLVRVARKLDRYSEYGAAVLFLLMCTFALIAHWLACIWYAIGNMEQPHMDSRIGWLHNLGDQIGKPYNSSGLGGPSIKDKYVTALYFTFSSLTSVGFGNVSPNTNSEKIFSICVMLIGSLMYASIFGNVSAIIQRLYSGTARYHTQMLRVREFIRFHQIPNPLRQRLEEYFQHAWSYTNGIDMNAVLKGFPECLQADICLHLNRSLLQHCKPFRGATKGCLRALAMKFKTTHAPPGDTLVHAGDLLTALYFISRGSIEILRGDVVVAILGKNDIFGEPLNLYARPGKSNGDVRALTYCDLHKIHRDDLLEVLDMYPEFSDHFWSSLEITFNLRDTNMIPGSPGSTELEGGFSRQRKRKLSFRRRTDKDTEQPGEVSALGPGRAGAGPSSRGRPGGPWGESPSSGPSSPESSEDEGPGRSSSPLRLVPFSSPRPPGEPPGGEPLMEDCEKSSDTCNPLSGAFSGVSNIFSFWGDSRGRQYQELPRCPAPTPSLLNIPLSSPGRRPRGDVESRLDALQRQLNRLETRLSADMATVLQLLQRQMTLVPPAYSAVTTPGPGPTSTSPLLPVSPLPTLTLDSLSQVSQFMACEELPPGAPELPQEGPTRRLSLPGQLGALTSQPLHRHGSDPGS

| Compound | hERG current change (%, negative = inhibition) at 10uM |
| --- | --- |
| CCCCCn1c(N(C)Cc2ccccc2)nc2c1c(=O)[nH]c(=O)n2C | -17.1% |
| CC(C)CSc1nsc(N)n1 | 23.1% |
| CNC(=O)c1ccc(OCc2ccccc2)c(OC)c1 | 3.11% |
| COc1ccc(C(=O)c2c3ccc([N+](=O)[O-])cc3[n+]([O-])n2CCCC(N)=O)cc1 | -34.6% |
| Br.Cc1csc(=Nc2ccccc2)n1C | -2.07% |
| COc1ccc(CN(CCC(c2ccccc2)C2CCOC(C)(C)C2)C(C)=O)cc1 (centres unmarked) | -11.6% |
| Cc1nn(C)c(Oc2cccc(Cl)c2)c1C(=O)Nc1ccc(F)cc1 | -15.3% |
| O=C1c2ccccc2C(=O)N1C(CO)C(O)c1ccc([N+](=O)[O-])cc1 (centres unmarked) | -5.29% |
| CC(=O)Nc1ccc2c(c1)ncn2-c1ccccc1 | 3.72% |
| O=C(NC1CCCCC1)N1CCC(n2c(=O)[nH]c3ccccc32)CC1 | 2.34% |
| Cc1occc1C(=O)NNC(=O)c1nn(C)c(=O)c2ccccc12 | 8.46% |
| CCn1cc(C(=O)NC(C)C)c(=O)c2cc(F)c(N3CCN(C(=O)c4ccco4)CC3)cc21 | -34.6% |
| O=C(Nc1cccc(F)c1)c1cc(S(=O)(=O)N2CCOCC2)ccc1N1CCCC1 | -34.2% |
| O=C(Cc1ccc(F)cc1)NCCS(=O)(=O)N1CCN(c2cccc(Cl)c2)CC1 | -16.2% |
| C=CCc1ccc(OCc2ccc(C(=O)OC)o2)c(OC)c1 | -12.1% |
| Cc1ccc(NC(=S)N2CCC(O)CC2)c(C)c1 | 16.3% |
| O=C(NCc1cccnc1)/C(=C/c1ccc(Cl)cc1)NC(=O)c1ccccc1 | -68.5% |
| COc1cc(CNC23CC4CC(CC(C4)C2)C3)ccc1OCc1ccccc1.Cl | -64% |
| CCC(C)C(NC(=O)C1CCC(C)CC1)C(=O)Nc1ccc(OC)cc1OC (centres unmarked) | -4.26% |

| Compound | hERG current change (%, negative = inhibition) at 10uM |
| --- | --- |
| CCn1c(COc2ccccc2C)nnc1SCC(=O)OC | -9.68% |
| CCCCn1c(SCC(=O)NCCOC)nc2ccc(N3CCOCC3)cc2c1=O | -2.94% |
| Cn1c(SCC(=O)N2CCCC2)nnc1-c1cccs1 | 4.73% |
| O=C(N/N=C/c1cccnc1)c1ccccc1OCc1cccc(Br)c1 | -17.1% |
| C=CCCC(=O)NC1CC(C)(C)Cc2c1cnn2-c1ccc(OC)cc1 (centres unmarked) | -46% |
| Cc1sc(NC(=O)c2ccco2)c(C(c2cccnc2)N2CCN(c3ccc(F)cc3)CC2)c1C (centres unmarked) | 1.92% |
| Cc1sc2ncn(CC(=O)NCC(=O)N3CCC4(CC3)OCCO4)c(=O)c2c1C | -4.54% |
| COc1ccc(CCNC(=O)c2cc(-c3ccncc3)nc3c(Cl)cccc23)cc1OC | -66.9% |
| CN1CCN(CC2(O)CCN(S(=O)(=O)c3ccc(Cl)cc3)CC2)CC1 | -36% |
| Cc1ccc(C(OCC(O)CNCc2ccc(F)cc2)c2ccccc2)cc1.O=C(O)C(=O)O (centres unmarked) | -75.7% |
| Cc1cc(C)c(S(=O)(=O)Nc2ncn[nH]2)cc1C | 42.8% |
| CC1(C)CC(=O)C(C=Nc2cccnc2/N=C/C2=C(O)CC(C)(C)CC2=O)=C(O)C1 | 14% |
| O=C(NCCCN1CCCC1=O)c1cc(S(=O)(=O)N2CCOCC2)ccc1Cl | 13.9% |
| COc1ccc(C(=O)N2CCN(CCNC(=O)C(=O)Nc3ccc(Br)cc3)CC2)cc1 | -80% |
| COc1ccc2c(c1)[nH]c1c(=O)n(/N=C/c3ccc(OC)c(CN4CCCCC4)c3)cnc12 | -64.3% |
| CC(C(=O)Nc1cc([N+](=O)[O-])ccc1Cl)N1CCN(c2ccccc2)CC1 (centres unmarked) | 12.3% |
| CCOCCCNC(=O)c1cn(CC)c2ccc(S(=O)(=O)N3CCCC3)cc2c1=O | -6.08% |
| COc1ccc(C(=O)N2CCN(C3CCCCC3)CC2)cc1OC.O=C(O)C(=O)O | -73.6% |
| Cc1ccc(NC(=O)C2CCCN(S(=O)(=O)c3ccc4[nH]c(=O)ccc4c3)C2)c(C)c1 (centres unmarked) | 3.65% |

| Compound | hERG current change (%, negative = inhibition) at 10uM |
| --- | --- |
| COc1ccc(NC(=O)CSc2nc3ccccc3c(=O)n2CCCN2CCC(C)CC2)c(OC)c1 | -81.6% |
| COc1ccc(N/C(C)=C2/C(=O)C(=O)N(CCO)C2c2ccc(Br)cc2)cc1 (centres unmarked) | -49% |
| COc1ccc(C)cc1NC(=O)CCN1CCCC1 | 2.36% |
| O=C(O)/C=C\C(=O)O.c1ccc2c(c1)CC1CNCc3cccc(c31)S2 (centres unmarked) | -49.5% |
| COc1ccccc1N1CCN(S(=O)(=O)c2ccc(-n3cnnn3)c(C)c2)CC1 | -13.7% |
| CCCc1nc(SCc2cccnc2)c2c(=O)n(C)c(=O)n(C)c2n1 | -57.3% |
| CC1CCN(S(=O)(=O)c2ccc3c(c2)NC(=O)CS3)CC1 | -52.2% |
| O=C(NCc1ccc2c(c1)OCO2)c1ccccc1 | -4.18% |
| CCN1CCCC1CNC(=O)Cn1ncc2c(=O)oc3ccc(C)cc3c21 (centres unmarked) | -2.33% |
| CC(NC(=O)c1ccc2c(c1)OCO2)C(c1cccs1)N1CCN(c2ccccc2)CC1 (centres unmarked) | 3.68% |
| O=C(c1ccc(S(=O)(=O)Nc2ccc(F)cc2)cc1)N1CCN(C(=O)c2ccco2)CC1 | -29.4% |
| COC(=O)c1ccccc1NC1=C/C(=N\S(=O)(=O)c2ccc(C(=O)O)cc2)c2ccccc2C1=O | -15.5% |
| O=C1CC(=Nc2ccccc2)NN1c1ccccc1 | 23.1% |
| CC(=O)NN1C(=O)c2ccccc2NC1c1ccco1 (centres unmarked) | 15.7% |
| CN1CCN(c2ccc(S(=O)(=O)N3CCCCC3)cc2NC(=O)COc2cccc(Cl)c2)CC1 | -49.1% |
| CCN1CCN(CCCCSc2ccccc2)CC1.O=C(O)C(=O)O | -28.3% |
| CN(C)c1ccc(C(=O)N2CCCC(N3CCN(Cc4ccc5c(c4)OCO5)CC3)C2)cc1 (centres unmarked) | -82.3% |
| CC(CN1CCOCC1)OC(=O)c1ccccc1Cl.Cl (centres unmarked) | 12% |
